# PostGolgi yeast: phenotypic screen on post-Golgi transport, primary screen | AID 739, 2007 | post-Golgi transport phenotypic cell assay | 0.9% of 98,000 active | inhibition, % at 10 µM;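 note: yeast cells grown in 1536-well plates; yeast grown about 18 h at 30C before absorbance read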
# CYP2C9 act: human CYP2C9 activators, primary screen, biochemical, luminescence; activation factor at 5 µM; recombinant CYP2C9, luciferin-H conversion; hits give high values; factor 1 = untreated enzyme, 0 = blocked; AID 1024, 2008; Cytochrome P450 2C9 (Homo sapiens), P11712; 1.4% of 96,000 active;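 active = activation factor of 2 or more for CYP2C9 at a 5 µM dose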;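 note: 0 = sulfaphenazole-blocked wells and 1 = vehicle-only wells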
# CYP2C19 inh: blockers of cytochrome P450 2C19 activity – biochemical, luminescence, ADME assay, primary screen; CYP2C19 Supersomes, luciferin-H EGE luminescence, 30 min; inhibition, % at 5 µM; AID 778, 2007; P33261; 21% of 96,000 active;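 active = CYP2C19 inhibition above a set limit at 5 µM in the primary screen, cut at about 50% in these data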;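 note: plate controls were negative control wells for no effect and 2.5 mM tranylcypromine positive control for full effect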
# Target sequence (P33261 whole entry, looked up): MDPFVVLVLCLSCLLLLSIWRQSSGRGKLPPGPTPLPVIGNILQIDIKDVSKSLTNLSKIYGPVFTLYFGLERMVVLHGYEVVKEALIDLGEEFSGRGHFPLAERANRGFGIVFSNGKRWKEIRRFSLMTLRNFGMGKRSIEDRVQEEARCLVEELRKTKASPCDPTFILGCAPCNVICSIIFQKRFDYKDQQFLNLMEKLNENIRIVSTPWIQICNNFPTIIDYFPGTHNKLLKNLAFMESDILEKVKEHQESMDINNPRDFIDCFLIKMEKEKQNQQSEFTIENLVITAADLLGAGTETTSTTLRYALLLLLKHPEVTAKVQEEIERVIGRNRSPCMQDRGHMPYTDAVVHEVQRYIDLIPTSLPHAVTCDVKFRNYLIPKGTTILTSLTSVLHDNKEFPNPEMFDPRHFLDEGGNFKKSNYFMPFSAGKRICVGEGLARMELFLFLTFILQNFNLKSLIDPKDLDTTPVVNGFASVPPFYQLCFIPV
# CYP2C9 inhib: blockers of cytochrome P450 2C9 activity – biochemical, luminescence, ADME assay, primary screen; P11712; inhibition, % at 5 µM; CYP2C9 Supersomes, luciferin-H conversion; 20% of 96,000 active;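 active = blocking of liver enzyme CYP2C9 beyond about 50% at 5 µM, limit read from the data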
# PostGolgi ctrl: growth inhibition of yeast control strain, primary screen, counter-screen for post-Golgi transport modulator project. efflux-deficient yeast background strain, growth absorbance A615, 16 h. 5% of 98,000 active. inhibition, % at 10 µM
# CYP2C19 act: human CYP2C19 activators, primary screen, biochemical, luminescence; Cytochrome P450 2C19 (Homo sapiens), P33261; recombinant CYP2C19, luciferin-H EGE luminescence; hits give high values; 0 = fully inhibited enzyme, 1 = untreated enzyme; activation factor at 5 µM; 96,000 tested, under 10 active;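 active = activation factor of at least 2 at 5 µM in the primary screen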;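 note: 0 = wells with 2.5 mM tranylcypromine and 1 = vehicle-only wells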
# * hit, by the source's call; nt = no result shown. An excerpt weighted towards active compounds, which were near 32% of everything screened. Cut-off read from the data, not from the text of the source, unless noted: active = inhibition above about 30%; inactive = the rest.
SMILES,PostGolgi yeast,CYP2C9 act,CYP2C19 inh,CYP2C9 inhib,PostGolgi ctrl,CYP2C19 act
C=CCn1c(SCc2nc3ccccc3c(=O)[nH]2)nc2ccccc2c1=O,2.5,0.2,33.2,82.8*,14.0,0.7
CCOC(=O)COc1ccc(/C=C/[N+](=O)[O-])c(OCC(=O)OCC)c1,-4.9,0.8,9.8,23.2,4.7,0.9
CC(=O)Nc1ccc(S(=O)(=O)NC2=C(N3CCN(Cc4ccccc4)CC3)C(=O)c3ccccc3C2=O)cc1,20.6,0.2,76.2*,79.9*,0.8,0.2
Cc1ccc(-n2c(SCC(=O)NC3CCCCC3)nc3c(c2=O)SCC3)cc1,-2.9,0.9,24.1,8.4,12.7,0.8
CCOC(=O)c1csc(NC(=O)CSc2nnnn2CC)n1,5.7,0.9,3.9,7.8,9.2,1
CSc1ccccc1NC(=O)CSc1nnnn1-c1ccccc1SC,0.9,3.1*,29.7,-208.7,5.2,0.7
Cc1c(Cl)cccc1NC(=O)CCC(=O)NNC(=O)c1ccccc1Cl,15.6,1,19.2,4.0,-8.2,0.8
C=CCOC(=O)N1CCN(c2cccc(C(F)(F)F)c2)CC1,-6.7,0.2,95.9*,79.5*,16.3,0
Cc1cccc(N2CC(C(=O)OCC(=O)c3ccc(OC(=O)c4cccs4)cc3)CC2=O)c1C (stereo unspecified),-6.5,0.2,71.0*,76.2*,11.1,0.3
Cc1oc(-c2ccc(Cl)cc2)nc1CN1CCCC(C(=O)NCc2ccco2)C1 (stereo unspecified),-2.7,0.6,37.8,35.1,3.7,0.6
CC1(C)CC(=O)C2=C(C1)NCN(Cc1ccc3c(c1)OCO3)C2,-8.6,0.1,14.8,85.4*,-8.9,0.9
CC(Sc1nc(N2CCOCC2)c2c(c1C#N)CC(C)(C)OC2)C(=O)Nc1ccccc1 (stereo unspecified),-4.7,nt,nt,nt,-5.8,nt
O=C(Nc1ncccc1Cl)C(Sc1ccccc1)c1ccccc1 (stereo unspecified),-25.4,0.5,58.0*,54.8*,21.8,0.4
O=c1c2ccccc2nc(-c2ccccc2)n1Cc1ccc(Cl)cc1,-8.4,0.2,76.6*,81.8*,12.2,0.2
CCCCC(=O)NCCc1ccc(S(N)(=O)=O)cc1,-4.6,1.1,-12.7,-11.3,-12.0,1.1
COC(=O)Oc1c(Br)c(=O)oc2ccccc12,-2.2,nt,nt,nt,1.3,nt
Cc1ccc(C(=O)N/C(=C\c2cccs2)C(=O)NCCc2c[nH]c3ccccc23)cc1C,3.4,0.7,21.0,35.0,10.7,0.8
CCc1ccc(N2CCN(C(=O)c3ccc(OC)c(OC)c3)CC2)cc1,-2.5,0.8,29.1,17.6,10.5,0.7
CCc1ccc2[nH]c(=O)c(CN(Cc3ccccc3OC)C(=O)Nc3ccccc3OC)cc2c1,1.1,0.1,-28.4,93.4*,45.1*,1.3
CSc1ncccc1C(=O)OCC(=O)N(C)C1CCS(=O)(=O)C1 (stereo unspecified),-0.3,1.2,-8.5,-20.7,17.5,1.1
O=C(CSc1ncc(-c2ccccc2)n1C1CCCC1)N1CCc2ccccc21,-2.9,0.5,65.0*,50.6*,4.3,0.3
N#C/C(=C/c1ccc(F)cc1)c1nc(CCN2C(=O)c3ccccc3C2=O)cs1,8.9,0.8,15.0,18.2,-1.7,0.8
COC(=O)C(C)N(C(=O)c1cccc2ccccc12)c1c(C)cccc1C (stereo unspecified),10.2,0.6,25.6,35.5,36.3*,0.7
O=C(Cn1c(=O)oc2cc(S(=O)(=O)N3CCCC3)ccc21)N1CCN(c2ccccn2)CC1,-4.0,0.6,3.8,37.0,11.6,1
Cc1ccc(C(=O)COC(=O)C2CC(=O)N(c3nc(-c4ccccc4)cs3)C2)cc1 (stereo unspecified),4.3,0.2,71.2*,78.7*,-1.4,0.3
Cc1ccc(NC(=O)C2CCN(S(=O)(=O)c3c(C)n[nH]c3C)CC2)nc1,0.3,1.4,-6.3,-37.9,35.4*,1.1
Cn1nnnc1CCOCCc1nnnn1C,7.2,1,-2.3,2.4,1.1,1
